# According to the supplement of paper PMC7261846:
# ± gives the uncertainty stated by the source.
# Test system: Candida albicans SNY425 biofilm
# Test: biofilm OD600 with compound plus antifungal (OD600 (absorbance)); higher = more biofilm remaining
# [1] = assay detail: disruption of 24-h mature biofilm (compound + antifungal for a second 24 h)
# [2] = assay detail: sustained inhibition (compound + antifungal during 90-min adherence and 24-h growth)
SMILES,biofilm OD600 [1],biofilm OD600 [2]
CCC[C@@]1(CCc2ccccc2)CC(O)=C([C@H](CC)c2cccc(NS(=O)(=O)c3ccc(C(F)(F)F)cn3)c2)C(=O)O1 [tipranavir] + OC(Cn1cncn1)(Cn1cncn1)c1ccc(F)cc1F [fluconazole] (first compound 12.5 µM),0.256 ± 0.0057,0.143 ± 0.0085
CC(C)c1nc(CN(C)C(=O)N[C@H](C(=O)N[C@@H](Cc2ccccc2)C[C@H](O)[C@H](Cc2ccccc2)NC(=O)OCc2cncs2)C(C)C)cs1 [ritonavir] + CC[C@H](C)C[C@H](C)CCCCCCCCC(=O)N[C@H]1C[C@@H](O)[C@@H](NCCN)NC(=O)[C@@H]2[C@@H](O)CCN2C(=O)[C@H]([C@H](O)CCN)NC(=O)[C@H]([C@H](O)[C@@H](O)c2ccc(O)cc2)NC(=O)[C@@H]2C[C@@H](O)CN2C(=O)[C@H]([C@@H](C)O)NC1=O [caspofungin] (first compound 12.5 µM),0.159 ± 0.0069,0.12 ± 0.009
N[C@H](C(=O)O)[C@@H]1CC(Cl)=NO1 [Acivicin] + OC(Cn1cncn1)(Cn1cncn1)c1ccc(F)cc1F [fluconazole] (first compound 4 µM),0.279 ± 0.0067,0.123 ± 0.0055
CCCC[C@@H](C=O)NC(=O)OC(C)(C)C + CC[C@H](C)C[C@H](C)CCCCCCCCC(=O)N[C@H]1C[C@@H](O)[C@@H](NCCN)NC(=O)[C@@H]2[C@@H](O)CCN2C(=O)[C@H]([C@H](O)CCN)NC(=O)[C@H]([C@H](O)[C@@H](O)c2ccc(O)cc2)NC(=O)[C@@H]2C[C@@H](O)CN2C(=O)[C@H]([C@@H](C)O)NC1=O [caspofungin] (first compound 12.5 µM),0.254 ± 0.0097,0.167 ± 0.0058
